About 8,800 targets were measured; listed, in parts, are those with a hit and a random draw of the rest. About 0.5% of all pairs of compound and target were hits.
Legend:
Test in all cases: log2 fold change, soluble protein after heating vs DMSO (PISA); higher = thermal stabilisation; K562 lysate, 10 uM; active = over 0.2 and 3.5 SD of the protein, either way, in both replicates (recomputed)
[1] = compound: CS(=O)(=O)CCNCc1ccc(-c2ccc3ncnc(Nc4ccc(OCc5cccc(F)c5)c(Cl)c4)c3c2)o1 [lapatinib]
Summary of the method: (§1)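 Dounce homogenisation of K562 pellets in PBS pH 7.4 with 1 mM MgCl2 produced a crude extract, used at 1 mg/mL protein. Exposure to 10 μM compound lasted 30 min, and aliquots were then heated for 3 min across 48°C-58°C, pooled and brought to 0.5% NP-40 at 4°C. The supernatant after 21,000xg for 90 min was quantified by TMTpro 16plex LC-MS/MS with channel sums equalised. Duplicate values are given as log-two fold change in thermal stability relative to solvent controls.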

[2] = compound: CS(=O)(=O)N1CCN(Cc2cc3nc(-c4cccc5[nH]ncc45)nc(N4CCOCC4)c3s2)CC1 [pictilisib]
Summary of the method: as §1

[3] = compound: C[C@@H](Oc1cc(-c2cnn(C3CCNCC3)c2)cnc1N)c1c(Cl)ccc(F)c1Cl [crizotinib]
Summary of the method: as §1

[4] = compound: C[C@H](C1=CC=C(C=C1)C(=O)NC2=C3C=CNC3=NC=C2)N
Summary of the method: as §1

[5] = compound: C[C@H](Nc1ncnc2nc[nH]c12)c1cc2cccc(Cl)c2c(=O)n1-c1ccccc1 [duvelisib]
Summary of the method: as §1

[6] = compound: Cc1cc(Nc2cc(CN3CCOCC3)c3nc(C)c(Cc4ccc(Cl)cc4F)n3n2)n[nH]1 [gandotinib]
Summary of the method: as §1

[7] = compound: Cc1cc(Nc2cc(N3CCN(C)CC3)nc(Sc3ccc(NC(=O)C4CC4)cc3)n2)n[nH]1 [tozasertib]
Summary of the method: as §1

[8] = compound: Cc1ccc(-n2nc(C(C)(C)C)cc2NC(=O)Nc2ccc(OCCN3CCOCC3)c3ccccc23)cc1 [doramapimod]
Summary of the method: as §1

[9] = compound: Cc1ccc(NC(=O)c2ccc(CN3CC[C@H](N(C)C)C3)c(C(F)(F)F)c2)cc1Nc1nccc(-c2cncnc2)n1 [bafetinib]
Summary of the method: as §1

[10] = compound: Cc1cccc(CC(=O)N2CCc3c2ccc(-c2cn(C)c4ncnc(N)c24)c3F)n1
Summary of the method: as §1

Measured: log2 fold change

VPS35L (UniProt Q7Z3J2)
Chain of UniProt Q7Z3J2 (Q7Z3J2 whole entry, looked up): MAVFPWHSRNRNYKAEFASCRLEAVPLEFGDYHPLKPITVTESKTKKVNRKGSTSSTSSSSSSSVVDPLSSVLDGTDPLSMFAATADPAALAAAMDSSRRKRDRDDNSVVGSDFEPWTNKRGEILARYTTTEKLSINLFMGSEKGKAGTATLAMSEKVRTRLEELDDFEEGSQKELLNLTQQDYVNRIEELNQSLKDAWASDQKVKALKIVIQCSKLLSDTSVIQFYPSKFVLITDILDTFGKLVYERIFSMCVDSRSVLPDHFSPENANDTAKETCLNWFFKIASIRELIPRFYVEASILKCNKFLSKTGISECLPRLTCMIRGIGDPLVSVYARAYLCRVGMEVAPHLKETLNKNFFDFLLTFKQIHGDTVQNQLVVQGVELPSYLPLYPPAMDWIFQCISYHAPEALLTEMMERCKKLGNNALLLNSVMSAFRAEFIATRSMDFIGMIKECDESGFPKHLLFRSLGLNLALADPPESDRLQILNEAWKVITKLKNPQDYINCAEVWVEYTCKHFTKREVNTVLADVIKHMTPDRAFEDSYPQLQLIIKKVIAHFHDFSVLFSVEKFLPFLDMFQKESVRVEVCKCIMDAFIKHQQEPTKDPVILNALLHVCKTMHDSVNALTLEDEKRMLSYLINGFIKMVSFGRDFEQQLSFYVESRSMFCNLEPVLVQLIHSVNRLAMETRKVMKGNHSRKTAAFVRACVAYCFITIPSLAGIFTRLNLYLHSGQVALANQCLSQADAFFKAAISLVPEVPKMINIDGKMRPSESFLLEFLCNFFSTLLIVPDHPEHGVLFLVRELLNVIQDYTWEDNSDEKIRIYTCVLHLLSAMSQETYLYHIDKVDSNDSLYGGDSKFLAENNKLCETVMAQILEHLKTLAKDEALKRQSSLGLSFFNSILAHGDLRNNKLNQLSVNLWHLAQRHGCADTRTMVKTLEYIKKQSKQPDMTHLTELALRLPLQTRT
inactive: [1] -0.016 | [2] -0.003 | [3] -0.028 | [4] -0.025 | [5] 0.02 | [6] -0.029 | [7] 0.026 | [8] 0.02 | [9] -0.052 | [10] 0.065

WRNIP1 (UniProt Q96S55)
inactive: [1] -0.021 | [2] -0.043 | [3] 0 | [4] 0.054 | [5] 0.012 | [6] -0.047 | [7] 0.022 | [8] 0.001 | [9] -0.043 | [10] 0.045

VPS41 (UniProt P49754)
inactive: [1] -0.018 | [2] -0.046 | [3] -0.011 | [4] 0.079 | [5] -0.021 | [6] -0.093 | [7] 0.047 | [8] 0.023 | [9] -0.021 | [10] -0.05

ZNF318 (UniProt Q5VUA4)
Chain of UniProt Q5VUA4 (Q5VUA4 whole entry, looked up): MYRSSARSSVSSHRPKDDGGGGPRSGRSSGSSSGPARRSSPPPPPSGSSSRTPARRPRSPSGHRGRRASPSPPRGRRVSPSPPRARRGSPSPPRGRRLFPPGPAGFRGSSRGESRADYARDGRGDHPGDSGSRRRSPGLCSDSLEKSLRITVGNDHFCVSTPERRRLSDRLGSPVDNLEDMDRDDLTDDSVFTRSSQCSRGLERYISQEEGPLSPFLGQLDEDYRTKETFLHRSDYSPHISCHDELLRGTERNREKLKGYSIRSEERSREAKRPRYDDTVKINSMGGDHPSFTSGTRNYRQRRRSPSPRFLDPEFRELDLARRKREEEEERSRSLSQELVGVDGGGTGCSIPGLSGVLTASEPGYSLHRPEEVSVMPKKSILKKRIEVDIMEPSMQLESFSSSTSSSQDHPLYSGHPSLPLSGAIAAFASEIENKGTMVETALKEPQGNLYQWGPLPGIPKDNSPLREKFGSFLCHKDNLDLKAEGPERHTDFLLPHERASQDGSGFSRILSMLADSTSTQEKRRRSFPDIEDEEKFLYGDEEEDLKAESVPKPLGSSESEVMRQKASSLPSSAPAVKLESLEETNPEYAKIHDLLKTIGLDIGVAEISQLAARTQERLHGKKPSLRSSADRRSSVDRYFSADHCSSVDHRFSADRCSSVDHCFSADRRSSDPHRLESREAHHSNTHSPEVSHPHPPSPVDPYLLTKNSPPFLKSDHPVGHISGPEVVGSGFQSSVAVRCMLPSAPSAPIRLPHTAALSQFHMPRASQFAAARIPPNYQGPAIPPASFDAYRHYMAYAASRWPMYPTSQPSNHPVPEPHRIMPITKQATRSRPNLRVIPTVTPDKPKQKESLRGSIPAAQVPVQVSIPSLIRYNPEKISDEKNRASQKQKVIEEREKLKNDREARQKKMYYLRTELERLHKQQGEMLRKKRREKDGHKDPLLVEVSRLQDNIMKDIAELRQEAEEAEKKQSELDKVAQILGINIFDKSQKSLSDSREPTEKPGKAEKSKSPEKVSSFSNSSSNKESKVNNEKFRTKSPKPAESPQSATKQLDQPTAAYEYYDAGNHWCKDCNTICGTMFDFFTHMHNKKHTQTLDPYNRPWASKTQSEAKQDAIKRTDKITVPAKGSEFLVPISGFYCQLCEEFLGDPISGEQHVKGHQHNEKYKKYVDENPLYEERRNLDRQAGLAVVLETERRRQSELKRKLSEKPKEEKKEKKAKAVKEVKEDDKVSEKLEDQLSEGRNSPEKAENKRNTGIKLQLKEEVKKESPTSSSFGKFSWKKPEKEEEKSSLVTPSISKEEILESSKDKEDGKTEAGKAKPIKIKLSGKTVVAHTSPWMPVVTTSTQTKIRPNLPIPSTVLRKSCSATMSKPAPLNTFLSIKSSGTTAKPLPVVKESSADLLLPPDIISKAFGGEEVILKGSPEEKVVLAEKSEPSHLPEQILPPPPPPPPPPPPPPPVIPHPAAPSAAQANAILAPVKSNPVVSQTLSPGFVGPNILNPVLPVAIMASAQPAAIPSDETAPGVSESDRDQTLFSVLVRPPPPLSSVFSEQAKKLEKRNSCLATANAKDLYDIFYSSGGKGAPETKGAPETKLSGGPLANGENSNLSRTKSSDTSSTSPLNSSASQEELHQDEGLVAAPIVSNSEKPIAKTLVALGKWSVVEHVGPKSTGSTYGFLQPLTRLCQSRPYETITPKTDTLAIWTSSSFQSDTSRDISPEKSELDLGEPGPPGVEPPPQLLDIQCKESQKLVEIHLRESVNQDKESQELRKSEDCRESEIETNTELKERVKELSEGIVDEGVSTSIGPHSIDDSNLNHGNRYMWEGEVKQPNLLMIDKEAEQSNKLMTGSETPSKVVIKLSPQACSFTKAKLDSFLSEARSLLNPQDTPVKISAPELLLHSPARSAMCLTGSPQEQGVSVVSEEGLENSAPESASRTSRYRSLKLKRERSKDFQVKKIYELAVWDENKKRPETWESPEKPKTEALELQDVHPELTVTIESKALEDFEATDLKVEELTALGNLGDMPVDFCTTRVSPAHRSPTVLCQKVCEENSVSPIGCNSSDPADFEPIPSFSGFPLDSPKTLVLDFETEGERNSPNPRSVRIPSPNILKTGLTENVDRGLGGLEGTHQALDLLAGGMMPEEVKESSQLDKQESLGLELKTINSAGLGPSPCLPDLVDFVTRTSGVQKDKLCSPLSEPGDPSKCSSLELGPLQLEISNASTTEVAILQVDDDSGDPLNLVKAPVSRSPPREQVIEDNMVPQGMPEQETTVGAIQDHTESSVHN
inactive: [1] 0.031 | [2] 0.059 | [3] 0.023 | [4] -0.008 | [5] 0.046 | [6] -0.021 | [7] -0.019 | [8] -0.01 | [9] -0.086 | [10] 0.112

ZC2HC1A (UniProt Q96GY0)
inactive: [1] 0.004 | [2] 0.056 | [3] -0.009 | [4] -0.082 | [5] 0 | [6] 0.053 | [7] 0.007 | [8] -0.021 | [9] 0.052 | [10] 0.103

VAMP2 (UniProt P63027)
Chain of UniProt P63027 (P63027 whole entry, looked up): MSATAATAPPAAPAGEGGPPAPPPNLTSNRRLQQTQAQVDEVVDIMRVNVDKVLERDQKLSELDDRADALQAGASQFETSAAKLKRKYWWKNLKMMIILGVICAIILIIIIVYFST
inactive: [1] 0.045 | [2] -0.05 | [3] 0.105 | [4] 0.062 | [5] 0.051 | [6] -0.057 | [7] 0.074 | [8] -0.083 | [9] -0.002 | [10] -0.147

WRB (UniProt O00258)
Chain of UniProt O00258 (O00258 whole entry, looked up): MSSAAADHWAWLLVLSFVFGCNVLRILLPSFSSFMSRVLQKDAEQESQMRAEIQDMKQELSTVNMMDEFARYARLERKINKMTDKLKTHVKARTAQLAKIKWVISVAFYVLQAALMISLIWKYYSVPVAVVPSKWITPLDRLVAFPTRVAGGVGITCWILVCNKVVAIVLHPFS
inactive: [1] -0.067 | [2] -0.118 | [3] 0.034 | [4] -0.138 | [5] 0.006 | [7] -0.033 | [8] -0.074 | [9] -0.017 | [10] 0.339
active: [6] 0.348

ZMYM1 (UniProt Q5SVZ6)
inactive: [1] 0.101 | [2] -0.037 | [3] -0.008 | [5] -0.04 | [6] 0.226 | [7] -0.021 | [8] 0 | [9] -0.097
active: [4] -0.25 | [10] 0.284

ZNHIT6 (UniProt Q9NWK9)
inactive: [1] 0.042 | [2] 0.006 | [3] -0.006 | [4] 0.061 | [5] -0.002 | [6] 0.008 | [7] -0.029 | [8] -0.024 | [9] -0.026 | [10] -0.004

VTN (UniProt P04004)
active: [4] -0.384
inactive: [1] -0.057 | [2] 0.026 | [3] 0.019 | [5] 0.018 | [6] 0.164 | [7] -0.006 | [8] -0.023 | [9] -0.054 | [10] 0.148

VCPIP1 (UniProt Q96JH7)
inactive: [1] -0.061 | [2] -0.053 | [3] -0.052 | [4] -0.059 | [5] -0.002 | [6] -0.038 | [7] -0.028 | [8] 0.025 | [9] -0.043 | [10] 0.1

ZFPM1 (UniProt Q8IX07)
Chain of UniProt Q8IX07 (Q8IX07 whole entry, looked up): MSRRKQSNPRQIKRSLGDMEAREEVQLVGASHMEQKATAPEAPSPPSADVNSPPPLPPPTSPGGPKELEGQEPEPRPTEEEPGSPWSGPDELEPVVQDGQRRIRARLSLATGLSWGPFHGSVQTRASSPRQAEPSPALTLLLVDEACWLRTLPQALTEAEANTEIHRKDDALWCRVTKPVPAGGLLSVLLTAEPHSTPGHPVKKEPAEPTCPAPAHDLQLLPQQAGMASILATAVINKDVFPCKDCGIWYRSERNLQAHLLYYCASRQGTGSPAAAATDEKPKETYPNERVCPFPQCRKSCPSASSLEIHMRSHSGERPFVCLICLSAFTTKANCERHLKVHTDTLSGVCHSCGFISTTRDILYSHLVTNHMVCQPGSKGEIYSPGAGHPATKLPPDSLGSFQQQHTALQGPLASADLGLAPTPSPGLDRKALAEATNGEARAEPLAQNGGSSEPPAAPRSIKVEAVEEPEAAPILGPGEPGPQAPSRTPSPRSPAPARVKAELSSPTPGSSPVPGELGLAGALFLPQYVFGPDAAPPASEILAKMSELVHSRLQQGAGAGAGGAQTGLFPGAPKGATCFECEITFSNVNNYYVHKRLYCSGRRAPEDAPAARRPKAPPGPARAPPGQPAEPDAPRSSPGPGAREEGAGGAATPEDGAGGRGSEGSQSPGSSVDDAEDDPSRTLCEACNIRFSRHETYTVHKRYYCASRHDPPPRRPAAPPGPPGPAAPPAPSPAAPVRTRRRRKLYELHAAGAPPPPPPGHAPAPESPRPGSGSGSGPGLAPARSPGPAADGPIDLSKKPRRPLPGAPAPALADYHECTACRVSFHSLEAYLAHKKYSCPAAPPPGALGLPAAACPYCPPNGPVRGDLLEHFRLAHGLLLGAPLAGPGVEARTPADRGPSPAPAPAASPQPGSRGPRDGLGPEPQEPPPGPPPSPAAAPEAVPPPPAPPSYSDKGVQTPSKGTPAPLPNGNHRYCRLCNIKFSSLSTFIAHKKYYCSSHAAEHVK
inactive: [1] -0.003 | [2] -0.008 | [3] -0.135 | [4] 0.009 | [5] 0.001 | [6] -0.079 | [7] -0.118 | [8] 0.023 | [9] -0.077 | [10] -0.018

USE1 (UniProt Q9NZ43)
inactive: [1] -0.035 | [2] 0.088 | [3] -0.057 | [4] 0.039 | [5] -0.056 | [6] -0.103 | [7] 0.011 | [8] 0.112 | [9] -0.019 | [10] 0.027

XPO5 (UniProt Q9HAV4)
inactive: [1] -0.042 | [2] 0 | [3] -0.085 | [4] -0.041 | [5] -0.017 | [6] -0.14 | [7] 0.013 | [8] -0.008 | [9] -0.006 | [10] 0.049

WIPI2 (UniProt Q9Y4P8)
Chain of UniProt Q9Y4P8 (Q9Y4P8 whole entry, looked up): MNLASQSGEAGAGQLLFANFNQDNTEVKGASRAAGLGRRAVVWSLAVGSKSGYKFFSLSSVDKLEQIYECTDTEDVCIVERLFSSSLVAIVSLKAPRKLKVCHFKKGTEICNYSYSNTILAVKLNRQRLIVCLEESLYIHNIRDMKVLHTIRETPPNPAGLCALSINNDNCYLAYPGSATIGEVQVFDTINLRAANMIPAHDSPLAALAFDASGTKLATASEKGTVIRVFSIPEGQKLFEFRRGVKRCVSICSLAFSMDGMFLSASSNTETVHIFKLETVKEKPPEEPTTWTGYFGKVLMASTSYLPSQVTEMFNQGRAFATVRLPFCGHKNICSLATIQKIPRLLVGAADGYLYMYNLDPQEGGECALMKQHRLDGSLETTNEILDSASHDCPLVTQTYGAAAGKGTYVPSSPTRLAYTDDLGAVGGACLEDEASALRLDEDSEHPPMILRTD
inactive: [1] 0.006 | [2] -0.024 | [3] -0.02 | [4] -0.086 | [5] -0.008 | [6] 0.089 | [7] -0.003 | [8] 0.098 | [9] -0.025 | [10] 0.035

YES1 (UniProt P07947)
inactive: [1] 0 | [2] -0.063 | [3] -0.128 | [4] -0.101 | [5] -0.066 | [6] 0.212 | [7] -0.105 | [8] -0.005 | [9] 0.155 | [10] 0.092

USP48 isoform 8 (UniProt Q86UV5)
inactive: [1] -0.01 | [2] -0.001 | [3] -0.022 | [4] -0.006 | [5] -0.001 | [6] -0.044 | [7] 0.008 | [8] 0.024 | [9] -0.027 | [10] 0.034

ZC3H13 (UniProt Q5T200)
inactive: [1] -0.013 | [2] -0.022 | [3] -0.057 | [4] 0.039 | [5] 0.041 | [6] -0.063 | [7] 0.062 | [8] 0.149 | [9] 0.017 | [10] 0.102

ZHX1 (UniProt Q9UKY1)
inactive: [1] 0.014 | [2] 0.003 | [3] 0.018 | [5] 0.038 | [7] -0.09 | [8] -0.013 | [9] -0.08
active: [4] -0.57 | [6] 0.475 | [10] 0.431

ZNF609 (UniProt O15014)
inactive: [1] 0.023 | [2] -0.054 | [3] 0.026 | [4] -0.028 | [5] -0.042 | [6] 0.16 | [7] 0.024 | [8] -0.064 | [9] -0.111 | [10] 0.187

ZNF217 (UniProt O75362)
inactive: [1] -0.02 | [2] 0.059 | [3] -0.025 | [4] -0.045 | [5] -0.011 | [6] -0.009 | [7] 0.044 | [8] 0.004 | [9] 0.037 | [10] 0.052

YLPM1 (UniProt P49750)
inactive: [1] 0.031 | [2] -0.019 | [3] 0.064 | [4] 0.147 | [5] 0.009 | [6] -0.067 | [7] 0.017 | [8] -0.042 | [9] -0.09 | [10] -0.054

YME1L1 (UniProt Q96TA2)
inactive: [1] -0.025 | [2] -0.034 | [3] -0.073 | [4] 0.01 | [5] -0.017 | [6] -0.112 | [7] 0.048 | [8] -0.023 | [9] -0.024 | [10] 0.055

VAC14 (UniProt Q08AM6)
inactive: [1] -0.034 | [2] -0.005 | [3] -0.047 | [4] -0.028 | [5] -0.004 | [6] -0.069 | [7] -0.005 | [8] 0.037 | [9] -0.036 | [10] 0.067

ZMYND8 isoform 19 (UniProt Q9ULU4)
inactive: [1] -0.017 | [2] -0.044 | [3] -0.109 | [4] -0.105 | [5] -0.006 | [6] 0.092 | [7] 0.035 | [8] 0.001 | [9] -0.028 | [10] 0.049

USP34 (UniProt Q70CQ2)
inactive: [1] -0.002 | [2] -0.008 | [3] -0.094 | [4] 0.03 | [5] 0.004 | [6] -0.122 | [7] 0.011 | [8] 0.01 | [9] -0.041 | [10] 0.018

UNC45A (UniProt Q9H3U1)
inactive: [1] -0.006 | [2] -0.026 | [3] -0.045 | [4] 0.019 | [5] -0.003 | [6] -0.111 | [7] 0 | [8] 0.027 | [9] -0.018 | [10] 0.021

WDHD1 (UniProt O75717)
inactive: [1] -0.017 | [2] -0.025 | [3] -0.035 | [4] 0.077 | [5] 0.007 | [6] -0.082 | [7] -0.043 | [8] 0.011 | [9] 0.023 | [10] -0.037

XAB2 (UniProt Q9HCS7)
inactive: [1] -0.02 | [2] -0.051 | [3] -0.096 | [4] 0.025 | [5] 0.038 | [6] -0.055 | [7] -0.073 | [8] 0.01 | [9] 0.065 | [10] 0.028
